Test results reported in PubChem BioAssay (NCI).
Where “and” joins values, the source holds several entries; their conditions need not be identical. Equal values may be shown once. This is part of a sample that, as a whole, favours compounds with a hit. Of some 83,000 tested, about 20% had one in any assay.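 Step 1: grow cells in 96-well plates. Step 2: add test compound at a single concentration. Step 3: incubate 48 h. Step 4: record percent growth.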 Calls of active or inactive are those of the source. The calls were made as follows: active = growth percent below 10; inactive = the rest.

Test system: HL-60(TB) leukemia
Assay: NCI-60 one-dose screen, 48 h (100 = growth as untreated, 0 = no growth, -100 = all killed)
Settings: 10 µM unless noted

SMILES | growth
O=C1C(SCCO)=C(SCCO)C(=O)N1c1ccc(-c2ccccc2)cc1 | -44.2% (active)
CC(CN(C)C)CN1c2ccccc2Sc2ccccc21 (centres undefined) | 91.3% (inactive) and 105% (inactive) and 94.5% (inactive)
N#Cc1cccc(NC(=O)c2oc3ccccc3c2-c2cnn(-c3ccccc3)c2)c1 | -22.2% [50 µM] (active)
Clc1ccc2c(NCCCNCc3ccc4c(c3)OCO4)ccnc2c1 | 76.3% (inactive)
COC(=O)[C@]12CC[C@@H](C)[C@H](C)[C@@H]1C1=CC[C@@H]3[C@@]4(C)CC(=O)[C@H](O)[C@@](C)(CO)[C@@H]4C(=O)C[C@@]3(C)[C@]1(C)CC2 | -33.3% (active)
O=S1(=O)CC(Br)C(Br)C1 (centres undefined) | 34.4% (inactive) and 81.8% (inactive)
Cc1n[nH]c(C)c1N=Nc1cccc2c1C(=O)c1ccccc1C2=O | 96.3% (inactive)
[B-][N+](CC)(CC)c1ccccc1 | 45.6% (inactive)
CCc1[nH]nc(-c2ccc(OC)cc2)c1-c1ccccc1OCCN(CC)CC | 92.8% (inactive)
Br/C(=N\Nc1nn[nH]n1)c1ccccc1 | 103% (inactive)
COc1ccc(/C(C#N)=C/c2ccccn2)cc1 | 91.8% (inactive) and 78.1% (inactive)
O=C(Nc1ccc(Br)cc1)c1cc(Br)ccc1O | -18.4% (active) and -60% (active)
Cc1c(C2=NNC(c3ccc4c(c3)OCO4)C2)[n+]([O-])c2ccccc2[n+]1[O-] (centres undefined) | 90.5% (inactive)
COCC(N)=O | 90% (inactive)
CCOC(=O)c1c2ncccc2n2c(=O)n(-c3ccccc3C)nnc12 | 56.9% (inactive)
Cc1cc(C)cc(CCCCCCCCCCCCCCCCCC(=O)O)c1 | 71% (inactive)
C/C(=C\c1ccccc1)c1ccccn1 | 70.9% (inactive)
COc1ccc2c(c1)C(=O)/C(=C/c1cccc(OCC(=O)c3ccccc3)c1)O2 | -80.5% (active)
N/C(=C\C(=O)n1nc(-c2ccccc2)cc1N)c1ccccc1 | 1.71% (active)
COC(=O)[C@H]1CCCN1C(=O)C1CCCN1C(=O)[C@@H](Cc1ccccc1)NC(=S)Nc1cc(C(F)(F)F)cc(C(F)(F)F)c1 (some centres undefined) | 112% (inactive) and 58.9% (inactive)

SMILES | growth
CCOC(=O)c1cc2c(n1Cc1ccccc1)-c1oncc1CCC2 | 33.9% (inactive)
O=S(=O)(NCCCNc1cc(-c2cn(-c3ccccc3)nc2-c2cccc(O)c2)ccn1)c1ccccc1 | 42.8% (inactive)
Cc1oc2c(C(=O)N/N=C\c3ccc(O)cc3O)c[nH]c2c1C | -9.06% (active)
CCC(=O)OC1=C(C)SC2=NC(c3ccc(Cl)c(Cl)c3)=CC(c3cc(OC)c(OC)c(OC)c3)N21 (centres undefined) | 97.8% (inactive)
COc1ccccc1S(=O)Nc1ccccc1 (centres undefined) | 91.5% (inactive)
O=C1C(Cl)=C(Nc2ccccn2)C(=O)c2ccccc21 | 72.9% (inactive)
CC(=O)OCC1OC(OCC2OC(OC(C)=O)C(OC(C)=O)C(OC(C)=O)C2OC(C)=O)C(OC(C)=O)C(OC(C)=O)C1OC(C)=O (centres undefined) | 115% (inactive)
CCN1CCC2(CC1)OC(c1ccccc1)C(c1ccccc1)O2 (centres undefined) | 103% (inactive)
CC(=O)Oc1c(Cl)c(Cl)c(Cl)c(Cl)c1Cl | 82.2% (inactive)
Cc1nn(-c2nc3ccccc3[nH]2)c2c1C(c1ccc(OCc3ccc(F)cc3)cc1)CC(=O)N2 (centres undefined) | 75.8% (inactive)
COc1ccc(NC(=O)c2cc3ccccc3nc2Nc2cc(OC)c(OC)c(OC)c2)cc1 | 67.3% (inactive)
CS(=O)(=O)Nc1cc(-c2ccc3ncnc(Nc4ccc5c(cnn5Cc5ccccn5)c4)c3c2)cnc1Cl | 56.5% (inactive)
Oc1cccc(Nc2nccc(-c3ccc4ccccc4c3)n2)c1 | 0.229% (active)
OCCOc1c(Cl)cc(Cl)cc1Cl | 118% (inactive)
CCCCCC(=O)Oc1ccc(/C(=C(\C)c2ccc(OC)cc2)c2ccc(OCCN3CCCCC3)cc2)cc1 | 42.7% (inactive)
CCN1C(=O)/C(=C/N2N=C(c3ccc(Cl)cc3)CC2c2ccc(OC)cc2)SC1=S (centres undefined) | 67.1% (inactive)
O=c1c(CNc2ccc(S(=O)(=O)Nc3nccs3)cc2)coc2ccccc12 | 89.6% (inactive)
COc1ccc(-c2nc3sc(-c4ccc(OC)cc4)c(-c4ccc(OC)cc4)n3c2/C=C/c2ccc(C(C)C)cc2)cc1 | 97% (inactive)
Oc1ccccc1/C=N\NC(=S)N/N=C/c1ccccc1O | -7.82% (active) and 18.6% (inactive)
